Legend:
ETS1 [1] = target: T1, ETS1 (UniProt P14921); assay: ETS1 binding intensity (PBM fluorescence), ETS1 alone (arbitrary fluorescence units); higher = stronger binding; conditions: ETS1 concentration 1 nM; RUNX1 concentration 0 nM
T1 sequence: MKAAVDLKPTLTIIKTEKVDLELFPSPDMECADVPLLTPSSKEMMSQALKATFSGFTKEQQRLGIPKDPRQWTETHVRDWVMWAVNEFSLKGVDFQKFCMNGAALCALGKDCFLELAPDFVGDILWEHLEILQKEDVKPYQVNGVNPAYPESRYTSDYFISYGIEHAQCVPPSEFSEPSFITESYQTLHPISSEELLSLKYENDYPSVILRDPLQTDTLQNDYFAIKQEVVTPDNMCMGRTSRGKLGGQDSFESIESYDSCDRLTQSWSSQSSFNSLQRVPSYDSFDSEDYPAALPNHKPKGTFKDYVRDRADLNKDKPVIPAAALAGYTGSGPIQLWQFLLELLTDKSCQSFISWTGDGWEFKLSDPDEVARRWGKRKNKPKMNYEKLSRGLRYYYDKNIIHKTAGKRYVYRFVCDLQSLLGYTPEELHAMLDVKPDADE

RUNX1 [2] = target: RUNX1 (UniProt Q01196); assay: RUNX1 binding intensity (PBM fluorescence), RUNX1 alone (arbitrary fluorescence units); higher = stronger binding; conditions: RUNX1 concentration 2 nM; ETS1 concentration 0 nM
Procedure: (§1)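 Cooperative gcPBM on 36-bp genomic probes with neighbouring ETS1 and RUNX1 sites. Recombinant human RUNX1 (2 nM) was incubated alone or with ETS1 (25 nM) and detected with anti-RUNX1 antibody plus Alexa488 secondary. Values are medians over 4 replicate spots; the RUNX1+ETS1 data were normalised to the RUNX1-only data. The probes sit in constant array flanks that are not printed.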

ETS1 [3] = target: T1, ETS1; assay: ETS1 binding intensity (PBM fluorescence) in presence of RUNX1, normalised to ETS1-only experiment (arbitrary fluorescence units); higher = stronger binding; conditions: ETS1 concentration 1 nM; RUNX1 concentration 25 nM
RUNX1 [4] = target: RUNX1 (UniProt Q01196); assay: RUNX1 binding intensity (PBM fluorescence) in presence of ETS1, normalised to RUNX1-only experiment (arbitrary fluorescence units); higher = stronger binding; conditions: RUNX1 concentration 2 nM; ETS1 concentration 25 nM
Procedure: as §1
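Wherever RUNX1 binding intensity (PBM fluorescence) in presence of ETS1, normalised to RUNX1-only experiment is given: Full-length recombinant human ETS1 or RUNX1 bound to double-stranded 36-bp genomic probes on microarrays, detected by protein-specific primary antibody and Alexa488 secondary, spot fluorescence as median of four replicate spots.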
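Wherever RUNX1 binding intensity (PBM fluorescence), RUNX1 alone is given: Full-length recombinant human RUNX1 bound to double-stranded 36-bp genomic probes on a high-density microarray, scored as Alexa488 fluorescence per spot via anti-RUNX1 antibody, median of four replicate spots.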

Chain of RUNX1 (Q01196 whole entry): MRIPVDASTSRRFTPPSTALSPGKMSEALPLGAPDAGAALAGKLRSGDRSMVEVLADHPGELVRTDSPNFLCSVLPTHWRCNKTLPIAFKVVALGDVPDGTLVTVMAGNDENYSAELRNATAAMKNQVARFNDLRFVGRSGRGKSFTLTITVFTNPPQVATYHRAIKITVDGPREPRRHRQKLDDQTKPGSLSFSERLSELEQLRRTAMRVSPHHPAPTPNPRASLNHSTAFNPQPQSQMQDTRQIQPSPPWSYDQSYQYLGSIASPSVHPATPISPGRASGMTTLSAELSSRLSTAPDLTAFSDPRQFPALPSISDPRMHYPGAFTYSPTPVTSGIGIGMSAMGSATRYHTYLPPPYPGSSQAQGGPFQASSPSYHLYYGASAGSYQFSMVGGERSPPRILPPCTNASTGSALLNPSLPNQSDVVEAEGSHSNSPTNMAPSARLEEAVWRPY

Sequence	ETS1 binding intensity (ETS1 [1])	RUNX1 binding intensity (RUNX1 [2])	ETS1 binding intensity (ETS1 [3])	RUNX1 binding intensity (RUNX1 [4])
GGCGGAAGCTGCCGCTGCCTTGCGCCCCCACACACG	640	818	685	1040
TTTCTCTTCCTGTTTCCACCCTGACCACAGCCAGCT	476	2930	1350	5140
TGAGAAAACAGGAAGCGCCCAGTCACCACAGAAAGC	2910	765	5290	1330
ACCGCCGGAAGTTTCTGCCGCGGCTTTGCGGGGACG	3320	791	9610	1760
CACTCCCCGCATCCGGTCTGCGGCGCGCTCGGGGCC	3830	912	4710	29400
CGCCGCTCAACTTCCGGCAACCACAGCTCTCTCTGA	1830	1070	3870	3150
CCGCCGACACACTTCCGGCGGCCACCACAGGGTATT	3140	795	3660	1910
GAGGCGACCCACATCCGCTGTGCGGGGGCAACTGCA	957	729	1270	6600
TACATCTTCAGAGGAAGTGGGTTTGTGTATCTTTGA	2460	786	3750	1380
CCCTGACTTTTACGGAAATAGCGGTCCAAAAGCGCC	986	880	1080	1160
ACGAGGTTGGCCTCATCCGGTGGTTTTCGCAGCACG	1290	837	1280	1710
CCTTGCTGCAGGATGCTCTAACCACAAGCCCAGGAG	528	2370	2720	5330
GTAGAGACAGGAAATTATGTTGGTTTTCTTGCAGAA	3530	724	3800	1310
CGGGGATGGGATTTCCGGTGGTTTTTCTTCACTTTC	4490	851	4760	3240
AGACGGTAGGCCAGGAAACCGCAGGCCCCTGCCGGG	925	6110	3730	10600
GTGAGAGGAAGTGGGCGCTGGTTTAATGTGGTCAGC	1010	834	5410	2360
GCTAAGGTGAAAGGAAGTGGGTTTTGTCTTTTTTTT	2500	854	4150	1340
GCTCATTTCCTGGCCGCTCCTGGGCTTCGCGGTGAG	498	834	716	1730
CCGCGCCGCTTCCTCCAGACACCGCAAGGGGGTGCT	325	893	446	1660
CCCCGGGAAGGGAAGTTTGTGGCGGAGGAGGTTCGT	592	805	589	934
GGCGGCTTCCGGGATCTGCCTGGCGGTTGCTTTGTC	568	729	525	2140

Sequence	ETS1 binding intensity (ETS1 [1])	RUNX1 binding intensity (RUNX1 [2])	ETS1 binding intensity (ETS1 [3])	RUNX1 binding intensity (RUNX1 [4])
TACAATTCGCACCGGAACTTGCGGCCCGGCTTCATT	3630	729	4640	963
TTCTGCTACATCCTGCCCACTCCCTGTGGCTTCCAC	1090	1380	1060	3270
TGTCATCCCGGAAACTGATAACAAGACCGCGAGTCA	1910	807	2530	1450
CCATTTCCGCGCACGTCTGCAGATGCGGTAGTCGAT	413	853	463	1830
TAAGTGAATTTCCTGCCCGCCTCCGCCCACAGCGTA	775	809	744	1790
AGCCGTTTCCGGCGCTCTACCCCGCCGCAGGCCGAG	833	859	979	2300
CACTTCCCGTGGGAGGATCTTGGGCTGCGGCTAGGG	421	803	802	1850
CCCCTGCCCCTTCCTGGAAGGCTGCGGTGTAACACC	435	978	704	1780
GATACCTAGAAGCCAGGAAACCGCGAGCTGCAGTCC	1080	1190	2130	1380
AGACCCGGAAGAACTTGTCCCAGTGTTGACCACACC	505	870	1100	938
CATCCAGGACGGAAACAGCATCCCCACCGCGGGAGC	775	855	852	1080
CCACGTCCACAAAGGAAACCGCGGCCTGCCCGGGGA	512	1080	1390	1590
ACGGTGTGTCTCATTTCCTGTGGGTAACAGGCACCA	2120	935	3240	1720
TCACTCTAACAGGATATTGTGGTTAACTATGTTGCC	2460	2580	17400	14800
TACACTCCCACATCCGCTGCGGCGCAACTCACAACA	969	1020	1260	6980
TATTGTGTACTTCCCCTTCATGTTGTGGTTGGCTTT	449	1120	619	1560
ATGGTGTAGAGAGGATGTGGGCTTTAAGGTCAGAGA	1140	706	1690	1000
GCCGTCACTTCCGTCATTCAAACCGCCCGCCAATGG	823	1050	1160	2520
GGGGCCTCTGCTACTTCCTAGACCGCAAAATGGAGA	413	5260	1570	6150
TTGGAGGCGGAAACAGGCACCGAAAGCGGTGGAAGT	2150	717	2120	854
TGGCTGTGAGCTGCAGGATGTGGTCAGGAGAGGAAG	2180	804	19700	2310

Sequence	ETS1 binding intensity (ETS1 [1])	RUNX1 binding intensity (RUNX1 [2])	ETS1 binding intensity (ETS1 [3])	RUNX1 binding intensity (RUNX1 [4])
CAAATGAATAAAGGATGTGGTAAATTATTTTCTTCT	935	814	5660	1780
GGCCCAGGAAAGAGGCAGGGGTGCGGTTTCCCTCCG	394	1060	761	1480
CCCACTCCACTTCCGCCACCGCCGCAGCCGCCGCTG	1430	1980	1420	5930
GAGGGGTGGGGGAGGAAGGCTGCGGTTTCTGCTGGG	390	8430	2180	11100
ACAGAGCAGGAAGCAGCCCTCACCACAGATGAAGCA	686	760	1210	1360
CAAGCACATTACGGAAGAGGCTGACCGCAAATACGA	595	4550	6680	6950
TCTCTACTTCCCATTATTTCTGTGGTTAATTTCACC	369	10400	986	13500
ACCTCAGGTACCGGAAGACCACAATTCCCAGGAGTC	2950	965	4740	1740
GAGCGCAGGACGGAAGCTCGGTGCGGGTGCGGCCTC	964	702	938	917
GTTTCATGTTAAGTAGGATGTGGTCAGTTAGCTTCG	851	1120	5410	1290
GGCGGATGGGGAGAAGAGAGTGGCTGTGGTCTCTGG	371	861	491	712
TCCAGCGGAAGGGGGCATCTTTGCGGCAGAGGCAGC	470	764	431	979
TCTAGTTCTGGTTTCCGGACCGCATTCGGAACTAGA	1000	786	1390	1350
GGAGGAAGTGACACCCACCCACTGCCCCCGCAAGGT	962	797	987	963
TGTGTAAGAGGAAACACCAAAACCACAAATATGAAA	736	2080	3280	3530
CACCCGCCCCCCGGAAGTGCCGGTGGTTGGGCTCCG	5120	703	7610	1540
GCGCTTCCTGCCAGCTTGGAGGATAACCGCCTACCG	505	754	513	1730
CGGGACTTCCTGTCTTCCCTGTTGCGGAGCTCTGAA	1720	780	1830	2000
GCCACTTCCGGTCACTCCCCGCTGCGGCCTCGCGCT	7030	1190	8280	3940
GACCGAGAGGAAGCAGCAAGGATCCTGCGGTTCCAG	505	821	1990	875
AATGGGCTTGGTTTCCTGTGGGTTTGTAGCTTTGTA	519	899	685	2120

Sequence	ETS1 binding intensity (ETS1 [1])	RUNX1 binding intensity (RUNX1 [2])	ETS1 binding intensity (ETS1 [3])	RUNX1 binding intensity (RUNX1 [4])
ATCACTTGTTTCCGCCAGCAAACCACAGGTCCCCAG	417	1550	811	3750
TTTACAGGAAATATCCAGAACAGGTAAACCCACAGA	778	796	1630	926
TGGTTCCACCGACCGGAAGGGCCACAAGGATCCCCG	5280	659	5560	1250
ACGACGTCCCGGAAGTGCTGCGGCAATGTTGCTCTT	5570	759	6620	1470
CGTACGCGCACTTCCGGTCTTTGTGGCTTGCAGCTC	18000	853	34400	2610
AACTTCCGAGGGAACTAACTGGTTTTAACCACATTG	367	886	923	1190
CACCTGCGGAAGTCACAGGGAAGCCACAGAGAGATG	849	766	1160	1080
GCGCAAGCAGGAAGCGTTTGCGGTGATCCCGGCGAC	1890	746	9000	2000
TGCGCGCCGGCTTCCGCTGCGGCCAGTCGGGCGGCG	668	647	635	1240
GGGCTCGGGGAGGAAGCGGTGGTTTCTCTTTGAAGC	696	729	907	970
AGATGCAGAACAGGAAGTGGTTTAGAAAGCCACTCT	8980	827	13700	2720
CAGAGAGAGGCCACATCCCTGTGGTCACACATACCC	428	980	590	1030
TACGTCACTTCCGGGCCGCCGTCCTGCGGGCAAGGG	2570	799	3920	2270
ACCAGCCCAGGAAGCATCTGCGGTTCAAGTGGCCAC	452	1130	1470	1750
GCTCCTGGCCCGCACTTCCGACCACACACTGGGGAC	557	–	592	1610
TGAAACCCAGCAGGATGTGGGTTAACGGCAGGGGAG	2590	–	6440	2250
CTGCCTTTCCTGCTAGGGTACAAACCACAGCCTTAG	369	–	774	1640
AGCGCTTCCTGGCTCCGGCCCCGCCCCTGCGGTCGG	484	–	1110	1880
AAAGAGGAAATCACGTACCCGAAAACCACATGCACA	530	–	1370	928

From the supplement of paper PMC10681739
